Results: PubChem BioAssay AID504937 (National Center for Advancing Translational Sciences (NCATS), 2011)
Screen size: about 340,000 compounds; about 20 (0.006%) were called active. Calls come from the whole dose curve; as a rule, active = well fitted inhibition curve with a large enough effect; inconclusive = small, poorly fitted or top-dose-only effect; inactive = no such curve, though single readings can be large or run the other way. For the sample, actives were picked, then their nearest neighbours and some compounds at random.

Biological target: Sphingomyelin phosphodiesterase (Homo sapiens) (UniProt P17405)
Assay: Inhibitors of Secretory Acid Sphingomyelinase (S-ASM): qHTS
Conditions: placental ASM, HMU-PC fluorogenic substrate, 60 min; series mostly up to 57.5 µM; activity change, negative = inhibition: at the top concentration
Text: Atherosclerosis is the underlying process for cardiovascular disease and thus is a major contributor to disease burden in the population. […] Thus, selective small molecule inhibitors of S-ASM should block LDL modification and reduce aortic LDL retention and may serve as new agents for the treatment of atherosclerosis. In a collaboration between National Heart, Lung, and Blood Institute and the NCGC a high-throughput amenable screen was developed to identify potent and selective small molecule inhibitors of S-ASM. This enzymatic, fluorescent screen uses an ASM enzyme preparation derived from human placenta and was tested against the NIH Molecular Libraries Small Molecule Repository (MLSMR). NIH Chemical Genomics Center [NCGC] NIH Molecular Libraries Probe Centers Network [MLPCN] MLPCN Grant: MH093173-01 Assay Submitter (PI): Alan Remaley, National Heart, Lung, and Blood Institute and Wei Zhen, NIH Chemical Genomics Center
Two microliters of ASM enzyme (1:150 dilution from stock) are dispensed in 1536-well plate. 23 nL of compound and control are pinned into assay plate using the Kalypsys pintool. The plates are then incubated for 10 minutes at ambient room temperature. Then, 2 uL of the flurogenic substrate, HMU-PC0, (9 uM final) are added to the plate. An incubation for 60 minutes takes place at 37 masculineC. After that, 4 uL of stop solution is added to raise the pH to 10 to end the kinetic reaction. Plate is read on ViewLux, with detection set at Ex = 386 (10) nm and Em = 447 (10) nm.

Chain of Sphingomyelin phosphodiesterase (Homo sapiens) (P17405 47-631 limits assumed): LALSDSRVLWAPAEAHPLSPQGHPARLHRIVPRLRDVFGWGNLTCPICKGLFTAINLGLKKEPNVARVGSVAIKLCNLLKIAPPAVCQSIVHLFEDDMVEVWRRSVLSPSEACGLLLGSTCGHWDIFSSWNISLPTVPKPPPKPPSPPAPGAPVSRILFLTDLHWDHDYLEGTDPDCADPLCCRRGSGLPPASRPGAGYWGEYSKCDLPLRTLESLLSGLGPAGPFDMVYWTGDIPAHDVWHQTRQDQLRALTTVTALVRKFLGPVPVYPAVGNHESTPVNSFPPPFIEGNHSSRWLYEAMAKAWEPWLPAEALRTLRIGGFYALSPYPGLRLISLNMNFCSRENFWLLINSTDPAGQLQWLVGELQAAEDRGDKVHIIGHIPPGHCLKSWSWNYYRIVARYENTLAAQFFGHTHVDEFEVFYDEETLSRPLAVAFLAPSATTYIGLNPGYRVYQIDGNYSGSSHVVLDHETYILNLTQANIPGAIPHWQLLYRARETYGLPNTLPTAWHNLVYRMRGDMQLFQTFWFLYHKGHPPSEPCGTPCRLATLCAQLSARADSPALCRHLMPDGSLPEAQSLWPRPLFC

Activity change, negative = inhibition, inactive:
O=C(CSc1nc2[nH]c(=O)[nH]c(=O)c2s1)Nc1cccc(F)c1 -2.4%
NS(=O)(=O)c1ccc(NC(=S)NNC(=O)c2cccs2)cc1 1.24%
Cc1c(C(C)CCCO)oc(=O)c2c1Oc1c(C)c(C(C)C[C@@H](C)O)oc(=O)c1C2 (stereo partly specified) 2.63%
O=S1(=O)CCN2C(=N1)SC1=C2CCN(Cc2ccccc2)C1 1.51%
Cc1ccc2nc(SCC(=O)Nc3cccc4ccccc34)nc(=O)n2c1 -0.358%
CC(=O)C1=C(C)NC2=C(C(=O)CC(C)(C)C2)C1C (stereo unspecified) 36.1%
CCOc1ccc(N2C(=O)Nc3ccccc3C2(O)C(=O)NCc2ccco2)cc1 (stereo unspecified) 0.0783%
Cc1ccc(N(C(=O)c2snc(C(N)=O)c2N)C(C(=O)NCC2CCCO2)c2c[nH]c3ccccc23)cc1 (stereo unspecified) 107%
CSCCC(NS(=O)(=O)c1ccc2c(c1)oc(=O)n2C)C(=O)NC1CCCc2ccccc21 (stereo unspecified) 4.92%
O=S(=O)(c1ccc(F)cc1)N1CCN(C(=S)NCc2ccco2)CC1 0.335%
O=C(O)CSCC(=O)Nc1ccc(C(F)(F)F)cc1 1.25%
COc1ccc(CN2CCC(n3nccc3NC(=O)CCCc3ccccc3)CC2)cc1C -0.972%
CS(=O)(=O)N(Cc1ccccc1Cl)c1ccc(C(=O)NCc2cccnc2)cc1 -2.15%
Nc1cccc2c1C(=O)N(Cc1nnc(-c3ccccc3Br)o1)C2=O 340%
COc1cccc(-n2c(=S)sc3c(=O)n(-c4ccccc4C)c(SCC(=O)O)nc32)c1 6.43%
COc1ccc(Cl)cc1C=CC=NNC(=O)c1ccncc1 1.72%
O=C1/C(=C/c2ccc(F)cc2)SC(=S)N1NS(=O)(=O)c1ccccc1 -3.4%
CCn1c(O)c2ccc(C(=O)N=NC(=O)c3cccnc3)cc2c1O -1.65%
Cc1ccc(N(C(=O)CNC(=O)c2ccco2)C(C(=O)NC2CCCC2)c2ccncc2)cc1 (stereo unspecified) -4.07%
COc1ccc2c(C)c(CCC(=O)NC3CC3)c(=O)oc2c1C -0.686%
Cc1ccc(S(=O)(=O)NC(=O)c2cccc(C)c2)cc1 2.72%
COc1nc(OC)nc(N(C)CCO)n1 4.61%
COc1cc(/C=C/C(=O)N2c3ccccc3Sc3ccc(C(F)(F)F)cc32)cc(OC)c1OC -3.99%
CN(C(=O)c1ccccc1)c1nccnc1C#N 7.06%
Cc1cccc(NC(=O)Cn2cc(C(=O)c3ccco3)c3ccccc32)c1 -9.25%
CN(c1ccc2nc3ccccc3c(=O)n2n1)C1CCCCC1 2.94%
COc1ccc2c(c1)C(NS(=O)(=O)OCC(Cl)(Cl)Cl)CCC2 (stereo unspecified) -5.56%
CCOc1ccc(-c2nc(C)sc2CC(=O)O)cc1 -0.38%
Cc1cccc(OCC(=O)OCC(=O)Nc2ccc(Cl)cn2)c1 -3.52%
COc1cccc(N(C(=O)c2ccn[nH]2)C2(C(=O)Nc3c(C)cccc3C)CCCCC2)c1 0.42%
CCOC(=O)C1(Cc2cccc(OC)c2)CCN(Cc2csc(C(C)=O)c2)CC1 -0.0302%
O=C1N[C@H](Cc2c[nH]c3ccccc23)COC(=O)[C@H](Cc2ccc(F)cc2)C/C=C\C[C@H]1CC(=O)N(CCO)Cc1ccccc1 -17.8%
O=C(c1ccc(F)cc1)N1CCC(C(=O)N2CCN(S(=O)(=O)c3ccccc3Br)CC2)CC1 2.48%
CCCn1nnc(NC(=O)COc2ccc(CC)cc2)n1 3.31%
COCC(=O)N(C)[C@H]1C[C@H]2c3cc(Oc4ccccc4C)ccc3CCN2C(=O)[C@H]1[C@H](C)O 6.99%
COC(=O)c1ccc(CN2CCCC(C(=O)Nc3cccc(-n4cnnn4)c3)C2)cc1 (stereo unspecified) 0.0712%
CSCCC(NC(=O)c1ccccc1)C(=O)N1CCN(Cc2ccc(Cl)cc2)CC1 (stereo unspecified) -1.3%
Nc1ccccc1C(=O)NC1CCCCNC1=O (stereo unspecified) 13.5%
CCC(C)N1C(=O)S/C(=C/c2ccc(Sc3nc4ccccc4[nH]3)o2)C1=O (stereo unspecified) 1.34%
CCOC(=O)c1ccccc1NC(=S)N1CCC(C(N)=O)CC1 -1.43%
CC1CCCCC1NC(=O)CCS(=O)(=O)c1cccc2nonc12 (stereo unspecified) -1.19%
COC(=O)c1ccc(C2NC(=O)NC(C)=C2C(=O)N(C)C)cc1 (stereo unspecified) 3.7%
N=C1C(=O)OCC1c1ccccc1NC(=O)CN1CCCCC1 (stereo unspecified) 6.54%
CC(C)CN(C(=O)c1cccc(S(=O)(=O)N2CCCCC2)c1)C1CCS(=O)(=O)C1 (stereo unspecified) 1.29%
CSCCC(=O)N1CCCC(CNC(=O)c2ccccc2Cl)C1 (stereo unspecified) 7.66%
Cn1c(=O)c2c(n(Cc3ccccc3)c1=O)NC(=O)C2CC(=O)N1CCc2ccccc2C1 (stereo unspecified) 11%
CCN(CC(=O)NCc1cccs1)C(=O)/C=C/c1ccc(C)cc1 -0.0187%
CC1CCN(c2ccc(S(=O)(=O)Nc3cc(C(=O)O)cc(C(=O)O)c3)cc2[N+](=O)[O-])CC1 10.1%
CCOC(=O)c1cc(-c2ccc(F)cc2)n(CC(=O)NCc2ccccn2)c1C -2.49%
CC(C)Cn1c(SCC(=O)Nc2ccc(Cl)cc2F)nc(O)cc1=O -4.26%
Cc1cccc(-[n+]2c(-c3cccc(Br)c3)[nH]c3nc4ccccc4nc32)c1 53%
